# Data reported in PubChem BioAssay AID372 (MTDP, 2006).
# About 770 (0.77%) of roughly 100,000 compounds were called active. The full list was thinned out, with actives kept by preference. Unmarked numbers belong to inactive results. No stated cut-off is given here; in the data, active means inhibition above about 50%; inactive means the rest.
# Biological target: Gag-Pol polyprotein (Human immunodeficiency virus type 1 group M subtype B (isolate HXB2)) (UniProt P04585)
# Experiment: RNase H inhibition, HIV 1 Gag Pol polyprotein, FRET biochemical assay, screening (AID 372)
# Settings: HIV-1 RT RNase H, FRET RNA/DNA substrate fluorescence; at 10 µM; hits give high values
row,SMILES,inhibition
1,O=C1CSC(c2ccc(Cl)c(Cl)c2)N1CCc1ccccc1 (configuration not stated),7%
2,O=C(COc1ccccc1Br)N/N=C/c1ccccc1,3%
3,COc1cc([N+](=O)[O-])ccc1-c1ccc(/C=C2\C(=O)N(c3ccc(S(N)(=O)=O)cc3)N=C2C)o1,53% (active)
4,CC1(C)CC(=O)C(C=NC2CCCCCCC2)=C(O)C1,3%
5,COc1ccc2oc(=O)c(-c3csc(Nc4ccccc4)n3)cc2c1,17%
6,O=C(c1nn2c(C(F)(F)F)cc(-c3ccc(F)cc3)nc2c1Cl)N1CCOCC1,3%
7,CCOc1ccc(N2C(=O)NC(=O)/C(=C\c3ccccc3OC)C2=O)cc1,5%
8,O=c1[nH]c(-c2cccc(O)c2)nc2sc3c(c12)CCCC3,22%
9,CC(C)(C)c1nnc(-c2cccc([N+](=O)[O-])c2)o1,8%
10,C=CCc1cccc2cc(C(=O)N3CCCCC3)c(=O)oc12,1%
11,COc1ccc(OCC(=O)Nc2cc(-c3nc4ccccc4s3)ccc2C)cc1,2%
12,O=C(c1ccc(Cl)c(Cl)c1)c1ccc(N2CCCCC2)c([N+](=O)[O-])c1,19%
13,CCOC(=O)c1ccc(NC(=O)Cc2ccccc2OC)cc1,8%
14,COc1ccc2oc(=O)c(C(=O)Nc3cccc([N+](=O)[O-])c3)cc2c1,55% (active)
15,COC(=O)C1=C(C)N(C)C(=O)NC1c1cc2c(cc1[N+](=O)[O-])OCO2 (configuration not stated),3%
16,COc1cc([N+](=O)[O-])ccc1-c1ccc(C(=O)Nc2ccc(NC(C)=O)cc2)o1,26%
17,CCOC(=O)C1=C(C)N=c2s/c(=C\c3ccc(-c4ccc(Cl)c(Cl)c4)o3)c(=O)n2C1c1ccc(OC)cc1OC (configuration not stated),10%
18,Cc1cccc(N2C(=O)c3ccc(-c4nc5ccccc5c(=O)o4)cc3C2=O)c1,37%
19,Cc1cc2nc3s/c(=C/c4ccc(F)cc4)c(=O)n3c2cc1C,1%
20,CC(=O)NC(c1ccccc1)C1C(=O)N(c2ccccc2)N=C1C (configuration not stated),4%
21,N#C/C(=C\c1cccc([N+](=O)[O-])c1)c1nc(-c2cc3cc([N+](=O)[O-])ccc3oc2=O)cs1,7%
22,Clc1cccc(OCCCN2CCOCC2)c1Cl,2%
23,O=c1c(O)c(-c2ccc(O)c(O)c2)oc2cc(O)cc(O)c12,73% (active)

row,SMILES,inhibition
1,C#CCOc1ccc(C=C2C(=O)N(C)C(=S)N(C)C2=O)cc1Br,21%
2,COc1cc(/C=C2/SC(=S)NC2=O)ccc1OCc1ccccc1C#N,46%
3,O=C(Nc1cccnc1)c1cccc(Cl)c1Cl,5%
4,CCOc1cccc(NC(=O)/C(C#N)=C\c2ccc(-c3cccc([N+](=O)[O-])c3)o2)c1,10%
5,COc1ccc(OC)c(N(CC(=O)Nc2ccccc2F)S(C)(=O)=O)c1,8%
6,CC1=NN(c2ccccc2)C(=O)C1C(c1cccc([N+](=O)[O-])c1)C1C(=O)N(c2ccccc2)N=C1C (configuration not stated),12%
7,CCOC(=O)CC1(c2ccccc2)SC(NC(C)=O)=NN1C(C)=O (configuration not stated),0%
8,O=C1NC(=O)N(c2ccc(Cl)cc2)C(=O)/C1=C\C=C\c1ccccc1[N+](=O)[O-],14%
9,CCc1ccc2oc(-c3ccc(NC(=S)NC(=O)c4ccc(OC)c([N+](=O)[O-])c4)cc3)nc2c1,19%
10,CC1=C(C(=O)OCCOc2ccccc2)C(c2ccc(O)cc2)C2=C(CC(c3ccccc3)CC2=O)N1 (configuration not stated),9%
11,O=C(Nc1ccc(NC(=O)c2sc3ccccc3c2Cl)cc1)c1ccccc1,53% (active)
12,CCOc1ccc(N2C(=O)/C(=C/c3ccc(-c4ccccc4C(=O)O)o3)C(=O)NC2=S)cc1,15%
13,O=C(Nc1ccc2oc(-c3ccc(Cl)c(Cl)c3)nc2c1)c1ccc(F)cc1,60% (active)
14,Cc1cccc(C(=O)NCC(O)c2ccccc2)c1 (configuration not stated),11%
15,COc1ccc(Br)cc1/C=C/C(=O)Nc1ccc(O)c(-c2nc3ccccc3o2)c1,14%
16,CC(C)OC(=O)c1c(NC(=O)c2ccc([N+](=O)[O-])cc2Cl)sc2c1CCCCC2,31%
17,Oc1ccc(Br)cc1-c1nc(-c2ccccc2)c(-c2cccs2)[nH]1,9%
18,CC(C)(C)N(Cc1ccccc1)C(=O)CCCN1C(=O)/C(=C/c2cccs2)SC1=S,37%
19,Cc1nnc(C)n1/N=C/c1ccc(O)c(O)c1,44%
20,Cc1cc(C)cc(OCCNC(=O)c2ccccc2C)c1,5%
21,COC(=O)c1ccc(CSc2nnc(CCCN3C(=O)c4cccc5cccc(c45)C3=O)n2-c2ccccc2)cc1,15%
22,O=C(O)/C=C\C(=O)N/N=C/c1ccccc1,4%
23,CC(=O)c1ccc(C)cc1OC(=O)c1ccc(Cl)cc1,21%

row,SMILES,inhibition
1,Cc1ccc2c(c1)N(C(=O)c1ccccc1Br)C(C)(C)c1ssc(=S)c1-2,33%
2,O=C(NC(=S)Nc1ccc2oc(-c3cc(Cl)ccc3Cl)nc2c1)c1ccc(F)cc1,19%
3,O=[N+]([O-])c1ccc(C2Nc3c(cccc3[N+](=O)[O-])C3C=CCC32)cc1 (configuration not stated),35%
4,CCCCNCCCOc1cc(Cl)ccc1Cl,57% (active)
5,COc1ccc(/C=N/Nc2nc(Nc3ccc(F)cc3)nc(N3CCCCC3)n2)cc1,6%
6,CN(c1ccc(C(=O)N2CCCC2)cc1)S(=O)(=O)c1ccccc1,5%
7,CC1=NN(c2ccc(S(N)(=O)=O)cc2)C(=O)/C1=C\c1ccc(-c2ccc(Br)cc2)o1,59% (active)
8,Cc1ccc2cccc(OS(=O)(=O)c3ccc(Cl)cc3C)c2n1,43%
9,Cc1cc(C)c(C#N)c(SCC(=O)c2ccc(O)c(O)c2)n1,70% (active)
10,COC(=O)c1ccc(C2N(O)C3CCCCC3N2O)cc1 (configuration not stated),15%
11,O=c1oc2ccc(O)c(-c3ccccc3Cl)c2s1,2%
12,COc1cc([N+](=O)[O-])ccc1NC(=O)c1cccc2ccccc12,26%
13,COCCCNC(=O)CN(c1ccc(OC)cc1OC)S(C)(=O)=O,9%
14,Oc1c(C=Nc2ccccc2)sc2ccccc12,4%
15,O=S(=O)(CCc1nnc(-c2ccc(Br)cc2)o1)c1ccc(Cl)cc1,2%
16,N=C1S/C(=C\c2ccc(N3CCOCC3)cc2)C(=O)N1c1ccc(Br)cc1,53% (active)
17,Cc1ccccc1N1C(=O)/C(=C/c2ccc(I)o2)C(=O)NC1=S,18%
18,COc1ccc(Cl)cc1NC(=O)c1cc(-c2ccccc2)nc2ccccc12,0%
19,O=C(Nc1ccccc1-c1nc2ccccc2[nH]1)c1ccc([N+](=O)[O-])cc1,44%
20,COc1cccc(C(=O)NC(=S)Nc2ccc3oc(-c4ccccc4Cl)nc3c2)c1,12%
21,O=C(COc1ccc2ccccc2c1)N/N=C/c1ccccc1,4%
22,O=C(Cc1ccc(Cl)cc1)Nc1ccc2oc(-c3ccccc3Br)nc2c1,24%
23,COc1ccc(/C=C(\C#N)c2ccc(Cl)cc2)cc1OC,20%

row,SMILES,inhibition
1,COc1ccc(C(=O)NC(=S)Nc2cc(-c3nc4ccccc4s3)ccc2Cl)cc1,50% (active)
2,C/C=C/c1ccc(OCCOCCOc2cccc(C)c2C)c(OC)c1,15%
3,CCOc1ccccc1NC(=O)CCN1C(=O)/C(=C/c2ccc(C)cc2)SC1=S,56% (active)
4,CCOc1ccc(C(=O)NC(=S)Nc2ccc([N+](=O)[O-])cc2OC)cc1Cl,50% (active)
5,COCCCNc1ccc2c3c(nc(=O)n2C)-c2ccccc2C(=O)c13,50% (active)
6,COc1ccc(C=C2C(=O)NC(=S)NC2=O)cc1OC(=O)c1cccc2ccccc12,26%
7,O=C(Nc1ccc(-c2nc3ccccc3[nH]2)cc1)c1ccc(Cl)cc1,14%
8,CC(=O)c1ccc(NC(=O)c2ccccc2Cl)cc1,2%
9,COc1ccc(N2CC(C(=O)N/N=C/c3ccc(OC)c(OC)c3)CC2=O)cc1 (configuration not stated),3%
10,COc1ccc(S(=O)(=O)Nc2cccc(C(F)(F)F)c2)cc1,0%
11,CN1C(=O)/C(=C\c2cccc(OCc3ccc(Cl)cc3Cl)c2)SC1=S,11%
12,COc1cc2ccccc2cc1C(=O)Nc1ccc(Cl)c(Cl)c1,24%
13,CCCC(=O)N(c1ccc(N(C(=O)CCC)S(=O)(=O)c2ccccc2)cc1)S(=O)(=O)c1ccccc1,1%
14,O=C(NCCCN1CCOCC1)/C(=C/c1ccc(-c2ccc(Cl)cc2)o1)NC(=O)c1ccccc1,0%
15,O=C1NC(=S)S/C1=C\c1cn(Cc2ccc(Cl)cc2)c2ccccc12,31%
16,COc1ccc(S(=O)(=O)n2nnc3ccccc32)c2ccccc12,55% (active)
17,COc1cc(/C=C(\C#N)C(N)=S)ccc1OCc1ccccc1,10%
18,Cc1cc(C=O)c(C)n1-c1ccc(Cl)cc1,10%
19,CCN1C(=O)/C(=C2\SC(=S)N(c3ccccc3)C2=O)c2ccccc21,4%
20,Brc1cccc(-c2nc(-c3cccnc3)no2)c1,28%
21,Cc1cc(C)c2oc(-c3cccc(NC(=O)c4ccc(Cl)cc4)c3)nc2c1,53% (active)
22,CCOC(=O)C1=C(C)N=c2s/c(=C\c3ccc(OCc4cccc5ccccc45)c(OC)c3)c(=O)n2C1c1ccc(OC)c(OC)c1 (configuration not stated),55% (active)
23,COc1ccc(/C=C2/C(=O)NC(=O)N(Cc3ccco3)C2=O)c2ccccc12,48%
